Test results taken from PubChem BioAssay (NCATS).
Records with an inconclusive call do not appear. Activity calls are given as the source filed them. Calls come from the whole dose curve; as a rule, active = well fitted cell-killing curve with a large enough effect; inconclusive = small, poorly fitted or top-dose-only effect, or effect the other way; inactive = no such curve, though single readings can be large or run the other way.

Experiment: Quantitative High-Throughput drug screen in 47 multiple myeloma cell lines against the NCATS MIPE library collection: KMS11_JCRBsus cell viability assay (AID 1919873); note: nearly all actives have a fitted effect of over 50% in size
Settings: KMS11 myeloma viability, CellTiter-Glo ATP luminescence, 48 h; series mostly up to 45.8 µM
Description: PI: Beverly A. Mock Ph.D.
Laboratory of Cancer Biology and Genetics,
Center for Cancer Research, National Cancer Institute,
National Institute of Health, Bethesda, Maryland
Drug resistance and disease progression are common in multiple myeloma (MM) patients, underscoring the need for new therapeutic combinations. […] We hypothesized that effective combinations would reduce MYC expression and enhance p16 activity. […] These preclinical data identify potentially useful drug combinations for evaluation in drug-resistant MM and reveal potential mechanisms of combined drug sensitivity.
Described herein is the primary MIPE qHTS used to cherrypick compounds. Validated compounds were then further tested for potential synergistic activiy.
[1] Peat TJ, Gaikwad SM, Dubois W, Gyabaah-Kessie N, Zhang S, Gorjifard S, Phyo Z, Andres M, Hughitt VK, Simpson RM, Miller MA, Girvin AT, Taylor A, Williams D, D'Antonio N, Zhang Y, Rajagopalan A, Flietner E, Wilson K, Zhang X, Shinn P, Klumpp-Thomas C, McKnight C, Itkin Z, Chen L, Kazandijian D, Zhang J, Michalowski AM, Simmons JK, Keats J, Thomas CJ, Mock BA. Drug combinations identified by high-throughput screening promote cell cycle transition and upregulate Smad pathways in myeloma. Cancer Lett. 2023 Aug 1;568:216284. doi: 10.1016/j.canlet.2023.216284. Epub 2023 Jun 24. PMID: 37356470; PMCID: PMC10408729.
SEQUENCE No. (e.g., 1, 2, 3, etc.); […] (e.g., Cells, Incubation, Reagent, etc.); VALUE and DESCRIPTION.
1; Cells; 5 uL; white, solid bottom 1536-well Greiner assay plate.
2; Compounds; 23 nL; Kalypsis pin tool (Wako USA) equipped with a 1536-well pin head to transfer to the assay plates.
3; Incubation; 48 hours; 37C incubation.
4; Reagent;5uL; CellTiter Glo (Promega).
5; Detector; 425V; Luminescence; Viewlux PerkinElmer.
NOTES (numbers refer to Sequence numbers above)
1. The cell-based screening methods employed in this study were like those previously published. Briefly, the corresponding myeloma cell lines were screened in 1,536-well plates with 500 cells, 5-uL per well for inhibition of cell viability (assessed by measuring ATP levels with CellTiterGlo).
2. NCATS MIPE 4.0 library of approved and investigational drugs were added using the Kalypsis pin tool. Wells treated with DMSO only for 100% viability and media only for 0% viability were used as controls.
3. The assay plates were covered and incubated for 48 hours in a 37C, 5% CO2 incubator with controlled humidity.
4. After 48 hours, CellTilter-GloTM luminescent substrate mix (Promega) reagent was added to the assay plate and plates we incubated for 5 min at room temperature.
5. Signal was measured as median relative luminescence units on a ViewLux (PerkinElmer) multiplate reader.
[1] Heske CM, Davis MI, Baumgart JT, Wilson K, Gormally MV, Chen L, Zhang X, Ceribelli M, Duveau DY, Guha R, Ferrer M, Arnaldez FI, Ji J, Tran HL, Zhang Y, Mendoza A, Helman LJ, Thomas CJ. Matrix Screen Identifies Synergistic Combination of PARP Inhibitors and Nicotinamide Phosphoribosyltransferase (NAMPT) Inhibitors in Ewing Sarcoma. Clin Cancer Res. 2017 Dec 1;23(23):7301-7311. doi: 10.1158/1078-0432.CCR-17-1121. Epub 2017 Sep 12. PMID: 28899971; PMCID: PMC6636827.
Potency is the fitted concentration of half-maximal effect.

SMILES	Potency
O=C(Nc1cc(C(F)(F)F)cc(C(F)(F)F)c1)c1cc(Cl)ccc1O	332 nM (active)
O=C(Cc1ccc(-c2ccc(OCCN3CCOCC3)cc2)cn1)NCc1ccccc1	10.5 nM (active)
Cn1c2cc(S(C)=O)sc2c2cnn(Cc3cccc(N)c3)c(=O)c21 (stereo not given)	inactive
Cc1cc(Nc2cc(N3CCN(C)CC3)nc(Sc3ccc(NC(=O)C4CC4)cc3)n2)n[nH]1	2350 nM (active)
COC(=O)[C@]12CCC(C)(C)C[C@@H]1[C@@H]1C(=O)C=C3[C@@]4(C)C=C(C#N)C(=O)C(C)(C)[C@@H]4CC[C@@]3(C)[C@]1(C)CC2	187 nM (active)
CC(C)(C)OC(=O)Nc1ccc(-c2cc(C(=O)NCCCCCCC(=O)NO)no2)cc1	1480 nM (active)
CCC1=C[C@@H]2CN(C1)Cc1c([nH]c3ccccc13)[C@@](C(=O)OC)(c1cc3c(cc1OC)N(C)[C@@H]1[C@@](O)(C(=O)OC)[C@H](OC(C)=O)[C@]4(CC)C=CCN5CC[C@]31[C@@H]54)C2	8.3 nM (active)
COc1cc2c(Nc3ccc(NC(=O)c4ccccc4)cc3)ncnc2cc1OCCCN1CCOCC1	10500 nM (active)
CC(C)(C)c1cnc(CSc2cnc(NC(=O)C3CCNCC3)s2)o1	132 nM (active)
CC(C)[C@H](C(=O)Nc1ccc(C(=O)NO)cc1)c1ccccc1	469 nM (active)
CCC[C@H](NC(=O)C(C#N)=Cc1cccc(Br)n1)c1ccccc1	2960 nM (active)
C=C1C(=CC=C2CCC[C@]3(C)[C@@H]([C@H](C)C=C[C@H](C)C(C)C)CC[C@@H]23)C[C@@H](O)C[C@@H]1O	526 nM (active)
COc1ccc(C=Cc2cc(OC)c(OC)c(OC)c2)cc1O	inactive
Nc1ncnc2c1c(-c1cnc3[nH]ccc3c1)nn2C1CCCC1	46.9 nM (active)
COc1cc(C(=O)NS(=O)(=O)c2ccccc2C)ccc1Cc1cn(C)c2ccc(NC(=O)OC3CCCC3)cc12	7430 nM (active)
CC1(C)CC(=O)c2c(C(F)(F)F)nn(-c3ccc(C(N)=O)c(NC4CCC(OC(=O)CN)CC4)c3)c2C1 (stereo not given)	118 nM (active)
O=C(CCCCCCC(=O)Nc1ccc([C@H]2O[C@@H](CSc3nc(-c4ccccc4)c(-c4ccccc4)o3)C[C@@H](c3ccc(CO)cc3)O2)cc1)NO	11800 nM (active)
COc1cc(C(=O)N2CCC(N3CCN(C)CC3)CC2)ccc1Nc1ncc2c(n1)N(C)c1ccccc1C(=O)N2C	1660 nM (active)
COc1cc2c(Oc3ccc(NC(=O)C4(C(=O)Nc5ccc(F)cc5)CC4)cc3F)ccnc2cc1OCCCN1CCOCC1	1180 nM (active)
CCS(=O)(=O)c1cccc(-c2cc(C(=O)NC3CCN(C)CC3)c(C)c3[nH]c4ncc(C)cc4c23)c1	526 nM (active)

SMILES	Potency
CN(C)Cc1c(C(=O)NCCOc2ccc(C(=O)NO)cc2)oc2ccccc12	662 nM (active)
CC(C)c1cc(C(=O)N2Cc3ccc(CN4CCN(C)CC4)cc3C2)c(O)cc1O	105 nM (active)
O=C(CCCCCCNC(=O)c1cnc(N(c2ccccc2)c2ccccc2)nc1)NO	7430 nM (active)
O=C(O)C1(Cc2cccc(Nc3nccs3)n2)CCC(Oc2cccc(Cl)c2F)CC1 (stereo not given)	296 nM (active)
Cc1cn2c(-c3cn[nH]c3)cnc2c(Nc2ccc(C(=O)N3CCNCC3)cc2F)n1	8330 nM (active)
CC(C)Nc1cc(C(F)(F)F)cc2nc(NC(=O)c3cccnc3)nn12	inactive
O=C(Nc1ncc(-c2cc(C(F)F)nn2-c2c(Cl)cccc2Cl)s1)C1CC1	187 nM (active)
COc1cc2c(NC3CCN(C(C)C)CC3)nc(C3CCCCC3)nc2cc1OCCCN1CCCC1	8330 nM (active)
COc1cc2c(cc1-c1c(C)noc1C)ncc1[nH]c(=O)n([C@H](C)c3ccccn3)c12	264 nM (active)
COCCOc1ccc2c(c1)ncn2-c1ccc2cccc(N3CCC(N)CC3)c2n1	5260 nM (active)
CN(C)CCCN=c1c2ccccc2n(C)c2[nH]c(=O)n(C)c(=O)c12	14800 nM (active)
Cc1[nH]c2ccccc2c1CCNCc1ccc(C=CC(=O)NO)cc1	66.2 nM (active)
Nc1ccc(S(=O)(=O)Nc2ncccn2)cc1	inactive
C=CCn1c(=O)c2cnc(Nc3ccc(N4CCN(C)CC4)cc3)nc2n1-c1cccc(C(C)(C)O)n1	264 nM (active)
C[C@@]12O[C@@H](C[C@]1(O)CO)n1c3ccccc3c3c4c(c5c6ccccc6n2c5c31)CNC4=O	418 nM (active)
CN1CC[C@@H](c2c(O)cc(O)c3c(=O)cc(-c4ccccc4Cl)oc23)[C@@H](O)C1	66.2 nM (active)
Cc1cc(C(=O)N2CCN(c3cccc(Cl)c3)CC2)n(-c2ccccc2)n1	148 nM (active)
Cc1c(NC(=O)OC[C@@H]2COCCN2)cn2ncnc(Nc3ccc4c(cnn4Cc4cccc(F)c4)c3)c12	26400 nM (active)
C=CC(=O)Nc1cc2c(Nc3ccc(F)c(Cl)c3)ncnc2cc1OCCCN1CCOCC1	9350 nM (active)
NC1(Cc2ccc(Cl)cc2)CCN(c2ncnc3[nH]ccc23)CC1	10500 nM (active)
